Experiment [1] can be described thus: Nuclear factor erythroid 2-related factor 2/antioxidant responsive element (Nrf2/ARE) small molecule agonists: qHTS cell viability counter screen in human keratinocytes (AID 1919968; active means well fitted curve in the direction sought with a large enough effect in the repeat runs; an effect the other way counts as inactive or inconclusive; further: nearly all actives have a fitted effect of over 55% in size; further: potency means the concentration at half of the fitted maximal effect). The method, boiled down:
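In human HaCaT keratinocytes stably expressing an ARE-driven luciferase, compound exposure lasted 23 h at 37 C under 5% CO2. Viable cells are quantified with a protease-based fluorogenic reagent (CellTiter-Fluor) read 1 h after addition.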
(In general: Quantitative high-throughput screening tests each substance at several concentrations.)

Experiment [2] can be described thus: Nuclear factor erythroid 2-related factor 2/antioxidant responsive element (Nrf2/ARE) small molecule agonists: luciferase reporter gene qHTS assay in human keratinocytes (AID 1919969). Further: nearly all actives have a fitted effect of over 35% in size. Further: potency means the concentration at half of the fitted maximal effect. Background: Reporter assays use an easily measured gene product as a stand-in for the process of interest.
In experiment [3] the target is KiSS-1 receptor (Homo sapiens) (UniProt Q969F8). Briefly: Human kisspeptin (KISS1R) small molecule agonists, calcium flux assay in KISS1R-HEK293 cells (AID 1920064; active means well fitted curve in the direction sought with a large enough effect in the repeat runs; an effect the other way counts as inactive or inconclusive). In outline:
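Concentration-response testing used 15 concentrations in triplicate on human KISS1R-expressing HEK293 cells. Calcium-dependent fluorescence (Ex/Em 480/540) was followed kinetically for 3 min after compound transfer.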

The nature of experiment [4]: G protein-coupled receptor (GPCR) small molecule agonists, calcium flux assay: HEK293 wild type cell line counter screen (AID 1920065). The method, boiled down:
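Fluorescence intensity signals activation. After overnight (18 h) culture and a 1 h calcium dye load at 37 C, compounds are added by pin tool and the plate read at 480/540 nm for 3 min in 1 s steps.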
Background: Calcium flux is commonly read through the fluorescence of an indicator in the cells.

Experiment [5] can be described thus: p53 small molecule agonists, cell-based qHTS assay with rat liver microsomes (AID 1963578). In outline: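 Compound in DMSO added to p53RE-bla cells 5 h post-plating; rat microsomes/NADPH 0.5 mg/mL final; 16 h, 37 C; LiveBLAzer 2 h RT.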
Experiment [6] in a line: p53 small molecule agonists, cell-based qHTS assay with human liver microsomes: qHTS cell viability counter screen (AID 1963579). Further: nearly all actives have a fitted effect of over 45% in size. Further: potency means the concentration at half of the fitted maximal effect. In outline:
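HLM-supplemented (0.5 mg/mL final) and NADPH-supplemented (0.5 mg/mL final) p53RE-bla cultures, 4,000 cells per well, were dosed with compounds in DMSO for 16 h at 37 C; luminescent ATP detection (CellTiter-Glo, 30 min, room temperature) quantified surviving cells.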

Experiment [7] can be described thus: p53 small molecule agonists, cell-based qHTS assay with rat liver microsomes: qHTS cell viability counter screen (AID 1963580). Further: nearly all actives have a fitted effect of over 45% in size. In outline:
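After the beta-lactamase ratio was read, CellTiter-Glo was added to the same wells and luminescence measured at 30 min; cells had been treated 16 h at 37 C with compounds, rat liver microsomes and NADPH (0.5 mg/mL final each).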

The nature of experiment [8]: p53 small molecule agonists, cell-based qHTS assay: qHTS cell viability counter screen (AID 1963581). Further: nearly all actives have a fitted effect of over 45% in size. Further: potency means the concentration at half of the fitted maximal effect. In outline:
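Luminescence from CellTiter-Glo, reflecting ATP content, serves as the cytotoxicity measure; it is taken after the 2 h reporter substrate step in HCT-116 p53RE-bla cells dosed for 16 h at 37 C.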

Experiment [9] is described as follows: p53 small molecule agonists, cell-based qHTS assay (AID 1963582; active means well fitted activation curve with a large enough effect in the signal ratio in the repeat runs, not every such curve was filed as active; the % refers to the signal ratio). The method, boiled down:
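After plating, p53RE-bla cells sat 5 h in the incubator; compounds or DMSO vehicle were pinned in; a 16 h incubation at 37 C followed; FRET substrate was added and, 2 h later at RT, fluorescence was measured.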

Experiment [10] deals with 5-hydroxytryptamine receptor 2A (Homo sapiens) (UniProt P28223). Briefly: 5-hydroxytryptamine receptor 2A (HTR2A) small molecule antagonists, cell-based qHTS assay (AID 1963586). Further: nearly all actives have a fitted effect of over 45% in size. In outline:
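CHO cells stably expressing human HTR2A were plated for 18 h at 37 C, then loaded with calcium dye for 1 h. Compounds were preincubated 5 min at room temperature before DOI (4 nM solution) was added. Kinetic fluorescence was read for 3 min.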

Experiment [11] shares this target. Briefly: 5-hydroxytryptamine receptor 2A (HTR2A) small molecule agonists, cell-based qHTS assay (AID 1963587). Further: nearly all actives have a fitted effect of over 30% in size. Further: potency means the concentration at half of the fitted maximal effect. In outline:
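CHO cells stably expressing human HTR2A, plated 18 h, loaded with calcium dye 1 h at 37 C. Agonist mode: compounds added and intracellular calcium fluorescence recorded kinetically for 2 min at 1 sec intervals.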

The target in experiment [12] is Muscarinic acetylcholine receptor M1 (Homo sapiens) (UniProt P11229). Briefly: Cholinergic receptor muscarinic 1 (CHRM1) small molecule antagonists, cell-based qHTS assay (AID 1963588). Further: nearly all actives have a fitted effect of over 40% in size. Further: potency means the concentration at half of the fitted maximal effect. The method, boiled down: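 Compounds were tested at 15 concentrations in three independent runs. Dye-loaded CHRM1-CHO cells were exposed 5 min at room temperature before stimulation by acetylcholine added at 50nM. Intracellular calcium was read kinetically on FDSS for 3 min.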

Experiment [13] has the same target. Briefly: Cholinergic receptor muscarinic 1 (CHRM1) small molecule agonists, cell-based qHTS assay (AID 1963589). Further: nearly all actives have a fitted effect of over 35% in size. The method, boiled down: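 Fluorescent calcium dye reports M1 activation in stably transfected CHO cells. Compounds, 15 concentrations, added after 1 h dye loading at 37 C; kinetic reading at 1 sec intervals.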
The nature of experiment [14]: cAMP Responsive Elements (CRE) small molecule agonists, cell-based qHTS assay (AID 1963590). In outline: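 Compound exposure lasted 3 h at 37 C/5% CO2 in CRE-bla HEK 293T cells grown in assay medium with 10% dialyzed FBS and 25 mM HEPES. Reporter signal came from LiveBLAzer B/G FRET substrate, 2 h, room temperature.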
The nature of experiment [15]: cAMP Responsive Elements (CRE) small molecule antagonists, cell-based qHTS assay (AID 1963591; active means well fitted inhibition curve with a large enough effect in the signal ratio in the repeat runs, not every such curve was filed as active; the % refers to the signal ratio). The method, boiled down: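 Stimulation used NKH477 at a final 0.25 uM for 3 h in compound-treated CRE-bla HEK293T cells, seeded 18 h beforehand. Reporter activity was measured with LiveBLAzer B/G FRET substrate after 2 h at room temperature.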
Experiment [16] has as its target Beta-2 adrenergic receptor (Homo sapiens) (UniProt P07550). Briefly: Adrenergic beta2 receptor (ADRB2) small molecule antagonists, cell-based qHTS assay (AID 1963592). Further: series mostly up to about 92 µM; nearly all actives have a fitted effect of over 50% in size. In outline: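 Assay format: CHO-ADRB2 cells, 18-20hr seeding at 37C/5% CO2, then compound plus 1nM isoproterenol agonist mix for 0.5hr RT. Homogeneous time-resolved fluorescence cAMP detection after 1hr, expressed as 665/615 nm ratio.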

Experiment [17] deals with D(2) dopamine receptor (Homo sapiens) (UniProt P14416). Briefly: Dopamine D2 receptor (DRD2) small molecule agonists, cell-based qHTS assay (AID 1963594). Further: nearly all actives have a fitted effect of over 35% in size. In outline: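 HEK293 cells stably expressing human DRD2, pre-treated with PDE inhibitor Ro20-1724 (0.1 mM final) and compound 10 min at room temperature, then stimulated with NKH477 (200nM […]) for 30 min. cAMP read by HTRF (665/620 nm).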

For experiment [18] the target is unchanged. Briefly: Dopamine D2 receptor (DRD2) small molecule antagonists, cell-based qHTS assay (AID 1963595; active means well fitted inhibition curve with a large enough effect in the signal ratio in the repeat runs, with a control signal flat; the % refers to the signal ratio; further: potency means the concentration at half of the fitted maximal effect). In outline: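 Antagonist mode in DRD2-HEK293 cells: after compound addition with 0.1 mM Ro20-1724, cells received quinpirole (12 nM) and NKH477 (200 nM) for 30 min at room temperature; HTRF cAMP read after 1 h detection.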
The target of experiment [19] is Gonadotropin-releasing hormone receptor (Homo sapiens) (UniProt P30968). Briefly: Human gonadotropin-releasing hormone receptor (GnRHR) small molecule agonists, calcium flux assay in GnRHR-HEK293 cells (AID 1920063). Further: nearly all actives have a fitted effect of over 35% in size. Further: potency means the concentration at half of the fitted maximal effect. In outline: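 Intracellular calcium rise is the read-out: engineered human GnRHR HEK293 cells, dye-loaded, are exposed to DMSO-dissolved compounds and fluorescence at Ex/Em 480/540 is tracked for 3 min.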

Experiment [20] deals with Beta-2 adrenergic receptor (Homo sapiens) (UniProt P07550). Briefly: Adrenergic beta2 receptor (ADRB2) small molecule agonists, cell-based qHTS assay (AID 1963593).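 Further: CHO cells stably overexpressing human ADRB2.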 In outline: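 CHO cells stably over-expressing ADRB2 were plated overnight at 37C, then dosed with compounds plus a stimulation mix containing 100uM IBMX and 25uM Ro-20-1724 for 0.5hr at room temperature. cAMP was measured by HTRF competition, 1hr.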

Values without a mark were called inactive. Inconclusive results are not listed. Calls of active or inactive are those of the source. Unless noted, the call rests on the fitted dose curve. Square brackets hold non-standard residues; d marks the D form. Peptide text beside a SMILES is read from it. pGlu = O=C1CC[C@@H](C(=O)O)N1

For ten compounds, Potency results are on record in PubChem BioAssay (Tox21).

Chain of 5-hydroxytryptamine receptor 2A (Homo sapiens) (P28223 whole entry, looked up): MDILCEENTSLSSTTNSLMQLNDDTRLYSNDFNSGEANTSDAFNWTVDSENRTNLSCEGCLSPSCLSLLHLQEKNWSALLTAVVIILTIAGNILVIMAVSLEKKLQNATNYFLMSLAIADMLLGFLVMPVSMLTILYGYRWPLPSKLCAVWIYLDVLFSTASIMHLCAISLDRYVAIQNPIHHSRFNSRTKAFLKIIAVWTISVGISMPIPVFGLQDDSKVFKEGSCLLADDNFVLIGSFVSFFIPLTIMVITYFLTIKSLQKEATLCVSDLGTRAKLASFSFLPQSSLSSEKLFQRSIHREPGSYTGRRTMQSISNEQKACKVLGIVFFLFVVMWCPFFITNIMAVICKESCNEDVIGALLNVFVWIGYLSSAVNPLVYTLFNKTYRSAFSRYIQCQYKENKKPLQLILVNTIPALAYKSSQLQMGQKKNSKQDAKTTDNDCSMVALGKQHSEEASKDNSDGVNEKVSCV
Chain of D(2) dopamine receptor (Homo sapiens) (P14416 whole entry, looked up): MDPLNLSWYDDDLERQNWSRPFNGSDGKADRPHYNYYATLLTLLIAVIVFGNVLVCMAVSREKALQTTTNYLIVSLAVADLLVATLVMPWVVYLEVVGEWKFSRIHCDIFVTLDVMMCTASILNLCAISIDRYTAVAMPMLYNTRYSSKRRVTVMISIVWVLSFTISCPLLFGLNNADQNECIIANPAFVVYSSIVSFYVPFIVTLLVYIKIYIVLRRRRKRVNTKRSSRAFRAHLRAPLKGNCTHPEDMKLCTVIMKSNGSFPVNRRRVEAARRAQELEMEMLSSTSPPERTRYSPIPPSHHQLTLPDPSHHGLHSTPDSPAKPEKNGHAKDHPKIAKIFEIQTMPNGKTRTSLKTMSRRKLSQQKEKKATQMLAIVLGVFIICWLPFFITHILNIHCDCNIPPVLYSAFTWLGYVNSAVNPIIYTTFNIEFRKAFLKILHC
Chain of Gonadotropin-releasing hormone receptor (Homo sapiens) (P30968 whole entry, looked up): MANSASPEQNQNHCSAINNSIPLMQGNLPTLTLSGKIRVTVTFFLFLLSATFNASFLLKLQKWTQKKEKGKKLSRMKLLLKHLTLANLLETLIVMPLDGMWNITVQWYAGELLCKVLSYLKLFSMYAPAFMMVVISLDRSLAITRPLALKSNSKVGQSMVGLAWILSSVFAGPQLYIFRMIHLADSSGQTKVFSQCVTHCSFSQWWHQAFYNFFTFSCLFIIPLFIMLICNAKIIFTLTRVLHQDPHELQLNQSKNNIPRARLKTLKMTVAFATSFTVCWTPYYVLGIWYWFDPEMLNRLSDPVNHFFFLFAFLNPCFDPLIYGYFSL
Chain of KiSS-1 receptor (Homo sapiens) (Q969F8 whole entry, looked up): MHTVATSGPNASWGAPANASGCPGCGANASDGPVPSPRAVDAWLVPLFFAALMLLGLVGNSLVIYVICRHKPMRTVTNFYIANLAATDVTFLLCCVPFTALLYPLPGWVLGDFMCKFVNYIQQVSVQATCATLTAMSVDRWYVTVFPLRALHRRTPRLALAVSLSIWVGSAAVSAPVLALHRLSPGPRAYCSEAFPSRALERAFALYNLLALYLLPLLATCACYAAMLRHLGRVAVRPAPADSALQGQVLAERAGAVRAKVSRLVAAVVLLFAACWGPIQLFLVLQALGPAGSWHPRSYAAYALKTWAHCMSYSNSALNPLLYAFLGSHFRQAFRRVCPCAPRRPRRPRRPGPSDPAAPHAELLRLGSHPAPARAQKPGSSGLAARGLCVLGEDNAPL
Chain of Muscarinic acetylcholine receptor M1 (Homo sapiens) (P11229 whole entry, looked up): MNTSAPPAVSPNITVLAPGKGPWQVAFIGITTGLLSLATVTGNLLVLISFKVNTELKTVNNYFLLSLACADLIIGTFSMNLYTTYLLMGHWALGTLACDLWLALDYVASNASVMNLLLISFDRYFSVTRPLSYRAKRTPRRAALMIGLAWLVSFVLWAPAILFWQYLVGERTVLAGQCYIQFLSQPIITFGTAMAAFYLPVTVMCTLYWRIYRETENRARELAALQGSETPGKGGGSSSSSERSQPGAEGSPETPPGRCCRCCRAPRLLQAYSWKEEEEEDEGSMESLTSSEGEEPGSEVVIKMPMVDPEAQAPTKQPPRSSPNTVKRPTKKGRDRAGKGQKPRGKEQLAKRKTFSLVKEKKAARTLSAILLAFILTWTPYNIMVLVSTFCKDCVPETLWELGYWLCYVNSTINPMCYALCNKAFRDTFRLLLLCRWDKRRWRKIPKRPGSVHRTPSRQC
Chain of Beta-2 adrenergic receptor (Homo sapiens) (P07550 whole entry, looked up): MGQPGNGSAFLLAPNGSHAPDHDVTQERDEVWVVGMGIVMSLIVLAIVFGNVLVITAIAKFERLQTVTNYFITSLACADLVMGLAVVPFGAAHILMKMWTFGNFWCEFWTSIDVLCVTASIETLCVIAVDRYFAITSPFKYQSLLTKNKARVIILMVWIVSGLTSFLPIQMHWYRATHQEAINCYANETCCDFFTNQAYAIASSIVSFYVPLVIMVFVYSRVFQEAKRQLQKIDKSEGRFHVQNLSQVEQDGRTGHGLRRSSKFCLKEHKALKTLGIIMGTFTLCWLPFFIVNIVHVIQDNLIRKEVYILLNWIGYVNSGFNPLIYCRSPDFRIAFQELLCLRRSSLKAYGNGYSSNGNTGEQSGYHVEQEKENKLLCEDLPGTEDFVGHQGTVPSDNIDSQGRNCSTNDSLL

As to `CCCC(CC)c1ccccc1` (centres undefined), the Potency entry in [1], in [2], in experiment [3], in experiment [4], in [5] and in experiment [6] was “inactive” throughout. In addition, the Potency entry in experiment [7], in experiment [8], in experiment [9], in [10], in experiment [11] and in experiment [12] was “inactive” throughout. Besides, the Potency result in [13], in experiment [14], in experiment [15], in [16], in experiment [17] and in experiment [18] was “inactive” in each case.

Turning to `Cc1ccc(S(=O)(=O)C(I)I)cc1`, the Potency in experiment [1] was 27.3 µM (active); in experiment [2], 6.11 µM (active); in experiment [19] it was 38.9 µM (active); in [11], 54.9 µM (active); in experiment [12], 18.8 µM (active); in experiment [18] it was 30.6 µM (active). Moreover, the Potency result in experiment [5], in [8], in [10], in [16] and in [17] was “inactive” each time.

`Cc1nc2c([nH]1)c(=O)n(C)c(=O)n2Cc1ccco1`: the Potency result in experiment [1], in experiment [2], in [19], in experiment [4], in [6] and in experiment [7] was “inactive” throughout. Further, the Potency entry in experiment [8], in [10], in experiment [11], in [12], in experiment [13] and in experiment [15] was “inactive” in each case. Also, the Potency entry in [16] and in experiment [18] was “inactive” in each case.

As for `C[C@]12CCC(=O)C=C1C=C[C@@H]1[C@@H]2CC[C@@]2(C)[C@H]1CC[C@@]21CCC(=O)O1`, the Potency result in experiment [1], in experiment [2], in experiment [3], in [4], in experiment [5] and in [6] was “inactive” each time. Also, the Potency result in experiment [7], in [8], in [9], in [10], in experiment [11] and in experiment [13] was “inactive” throughout. In addition, the Potency result in [16] and in experiment [20] was “inactive” throughout.

As for `CCCCNc1ccc(C(=O)OCCOCCOCCOCCOCCOCCOCCOCCOCCOC)cc1`, the Potency entry in experiment [1], in [2], in experiment [19], in [4], in experiment [6] and in [7] was “inactive” in each case. The Potency result in experiment [10], in experiment [11], in [12], in experiment [13], in [14] and in experiment [15] was “inactive” throughout. The Potency result in experiment [16], in experiment [17] and in experiment [18] was “inactive” each time.

For the compound `COc1cc(/C=C/C(=O)CC(=O)/C=C/c2ccc(O)c(OC)c2)ccc1O`, the Potency in [1] was 48.9 µM (active); in [2] it was 15.4 µM (active); in experiment [19], 39.2 µM (active); in experiment [6], 16.3 µM (active); in experiment [8], 46.1 µM (active). Besides, the Potency entry in experiment [10], in [12], in [16] and in experiment [17] was “inactive” each time.

Consider `CC(=O)S[C@@H]1CC2=CC(=O)CC[C@]2(C)[C@H]2CC[C@@]3(C)[C@@H](CC[C@@]34CCC(=O)O4)[C@H]12`, for which the Potency entry in experiment [1], in experiment [3], in [4], in [5], in [6] and in [7] was “inactive” throughout. The Potency result in [8], in experiment [16] and in experiment [17] was “inactive” in each case. Also, the Potency in [2] was 24.3 µM (active).

As for `CCNC(=O)[C@@H]1CCCN1C(=O)[C@H](CCCN=C(N)N)NC(=O)[C@H](CC(C)C)NC(=O)CNC(=O)[C@H](Cc1ccc(O)cc1)NC(=O)[C@H](CO)NC(=O)[C@H](Cc1c[nH]c2ccccc12)NC(=O)[C@H](Cc1cnc[nH]1)NC(=O)[C@@H]1CCC(=O)N1` ([pGlu]HWSYGLRP-NHEt), the Potency result in experiment [1], in experiment [2], in [3], in experiment [4], in [5] and in experiment [6] was “inactive” each time. The Potency entry in experiment [7], in experiment [8], in experiment [9], in experiment [14], in experiment [15] and in experiment [16] was “inactive” throughout. Moreover, the Potency entry in experiment [17] and in [18] was “inactive” each time.

Turning to `CC(NCCC(c1ccccc1)c1ccccc1)c1ccccc1` (centres undefined), the Potency in experiment [1] was 26.6 µM (active); in experiment [11] it was 23.9 µM (active). Also, the Potency entry in experiment [2], in [3], in experiment [4], in experiment [5], in experiment [6] and in [7] was “inactive” each time. Besides, the Potency entry in experiment [8], in [9], in [10], in experiment [12], in experiment [13] and in experiment [17] was “inactive” each time.

For the compound `Cc1cccc(NC(=S)N(C)C)c1`, the Potency result in [1], in experiment [2], in experiment [19], in [4], in experiment [6] and in experiment [7] was “inactive” throughout. Further, the Potency result in experiment [10], in experiment [11], in experiment [12], in [14], in experiment [15] and in experiment [16] was “inactive” each time. The Potency result in experiment [20], in experiment [17] and in experiment [18] was “inactive” each time.
